Assay outcomes deposited in PubChem by several laboratories.
Compounds with a hit are over-represented: about 1.8% of the library has one in this group of screens.
697 NFkB inh: lowers PMA/ionomycin-induced NF-kB signal in 697 B cells | AID 435022 | inhibition, % at 4 µM | actives 0.33% (n = 330,000) | 697 B-cell NF-kB luciferase reporter, 16 h; in the data active = inhibition above about 35%
Jurkat NFkB inh: inhibitors of the PMA/ionomycin-induced NF-kB reporter in Jurkat cells. PMA/ionomycin-induced NF-kB luciferase reporter, luminescence. inhibition, % at 4 µM. actives 0.53% (n = 330,000). AID 435003; in the data active = inhibition above about 50%
Gli-Sufu antag: antagonists of Gli-Sufu signaling; inhibition, % at 5 µM; Sufu-KO-LIGHT fibroblasts, Gli luciferase reporter luminescence; actives 0.74% (n = 340,000); AID 588413;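 active = inhibition above about 55%, limit read from the data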
Beta apoptosis: blocks beta cell apoptosis. INS-1E cytokine-induced death, ATP luminescence, 48 h; percent of positive-control rescue, neutral wells zero. protection from apoptosis, % (concentration not given with the values). actives 0.8% (n = 300,000). AID 435005;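 active = Every replicate reaches about 75%, or at least half do and their mean reaches it too, limit read from the data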;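 also: higher means more ATP so stronger rescue from cytokine killing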
Jurkat NFkB conf: lowers PMA/ionomycin-induced NF-kB signal in Jurkat cells. inhibition, % at 4 µM. actives 27% (n = 2,700). Jurkat NF-kB luciferase, 16 h. shares compounds with Jurkat NFkB inh. AID 435020;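 active = inhibition reaching about 45% at 4 µM in either replicate, limit read from the data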
Hits are given with their value.

How did CC(C)(C)c1ccc(C(=O)Nc2ccccc2Cl)cc1 do in these assays?
697 NFkB inh: inactive; Jurkat NFkB inh: inactive; Gli-Sufu antag: inactive; Beta apoptosis: inactive; Jurkat NFkB conf: inactive

How did CCOc1ccccc1C1CC(=O)Nc2cc3c(cc21)OCO3 (configuration not stated) do in these assays?
697 NFkB inh: inactive; Jurkat NFkB inh: 63; Gli-Sufu antag: inactive; Beta apoptosis: inactive; Jurkat NFkB conf: 60

What do the screens show for `CC1CC(C)CN(C(=O)COc2cccnc2[N+](=O)[O-])C1` (configuration not stated)?
697 NFkB inh: inactive; Jurkat NFkB inh: inactive; Gli-Sufu antag: inactive; Beta apoptosis: inactive

How did O=C(NCC(c1cccnc1)N1CCOCC1)c1ccc2c(c1)OCO2 (configuration not stated) do in these assays?
697 NFkB inh: inactive; Jurkat NFkB inh: inactive; Gli-Sufu antag: inactive; Beta apoptosis: inactive

Results for COc1cccc(N2CCN(C(=O)c3ccc(CS(=O)c4ccccc4Cl)o3)CC2)c1 (configuration not stated) ?
697 NFkB inh: inactive; Jurkat NFkB inh: 56; Gli-Sufu antag: inactive; Beta apoptosis: inactive; Jurkat NFkB conf: 53

Results for CCN(CC)S(=O)(=O)c1cc(-c2nnc(-c3ccc(Br)cc3)o2)ccc1Br ?
697 NFkB inh: inactive; Jurkat NFkB inh: inactive; Gli-Sufu antag: inactive; Beta apoptosis: inactive

How did C[C@@]12C(=O)Nc3ccc(Br)cc3C(=O)N1[C@H]1c3cc(Br)ccc3OC[C@@H]1[C@@H]2c1ccccc1 do in these assays?
697 NFkB inh: inactive; Jurkat NFkB inh: inactive; Gli-Sufu antag: inactive; Beta apoptosis: inactive

What do the screens show for `CC1=CC(C)(C)N(C(=O)CCl)c2cc(C)ccc21`?
697 NFkB inh: inactive; Jurkat NFkB inh: inactive; Gli-Sufu antag: inactive; Beta apoptosis: inactive

How did Cc1ccc(C23CC4CC(CC(NC(=O)NC(C)(C)CO)(C4)C2)C3)cc1 do in these assays?
697 NFkB inh: inactive; Jurkat NFkB inh: inactive; Gli-Sufu antag: inactive

How did CCC(=O)N1c2ccc(S(=O)(=O)N3CCN(c4ccc([N+](=O)[O-])cc4)CC3)cc2CC1C (configuration not stated) do in these assays?
697 NFkB inh: inactive; Jurkat NFkB inh: 51.7; Gli-Sufu antag: 57.5; Beta apoptosis: 92.1; Jurkat NFkB conf: 64.8

Results for CCn1cc(C(=O)NCCc2ccccc2)c(=O)c2cc(S(=O)(=O)N(C)C)ccc21 ?
697 NFkB inh: inactive; Jurkat NFkB inh: inactive; Gli-Sufu antag: inactive; Beta apoptosis: inactive

What do the screens show for `CCc1c(C)[nH]n(-c2nc(-c3ccccc3)cs2)c1=O`?
697 NFkB inh: inactive; Jurkat NFkB inh: inactive; Gli-Sufu antag: inactive

How did COCC(C)Nc1nc(C)c(C(C)=O)s1 (configuration not stated) do in these assays?
697 NFkB inh: inactive; Jurkat NFkB inh: inactive; Gli-Sufu antag: inactive; Beta apoptosis: inactive

Results for COc1ccccc1CNC(=O)c1cccc(-c2ccc(C)c3ccccc23)n1 ?
697 NFkB inh: inactive; Jurkat NFkB inh: 61.4; Beta apoptosis: inactive; Jurkat NFkB conf: inactive

What do the screens show for `CC1=CC(C)(C)n2c(O)c(N=NC(N)=S)c3cccc1c32`?
697 NFkB inh: inactive; Jurkat NFkB inh: inactive; Gli-Sufu antag: inactive; Beta apoptosis: inactive

How did Cc1noc(NC(=O)c2ccc(F)cc2)c1C#N do in these assays?
697 NFkB inh: inactive; Jurkat NFkB inh: inactive; Gli-Sufu antag: inactive; Beta apoptosis: inactive

What do the screens show for `CC1(C)CC(NC(=O)c2ccc(Cl)c(S(=O)(=O)N(Cc3ccccc3)c3ccccc3)c2)CC(C)(C)N1`?
697 NFkB inh: inactive; Jurkat NFkB inh: 70.6; Gli-Sufu antag: inactive; Jurkat NFkB conf: inactive

What do the screens show for `Cc1ccc(-c2nc3cc(Cl)ccc3o2)cc1`?
697 NFkB inh: inactive; Jurkat NFkB inh: inactive; Gli-Sufu antag: inactive; Beta apoptosis: inactive

How did Cc1c(C)c2cccnc2c2ncccc12 do in these assays?
697 NFkB inh: inactive; Jurkat NFkB inh: 78; Gli-Sufu antag: 92; Beta apoptosis: 100; Jurkat NFkB conf: 84

What do the screens show for `COc1cc(C2C(C(C)=O)=C(O)C(=O)N2CCN(C)C)ccc1O` (configuration not stated)?
697 NFkB inh: inactive; Jurkat NFkB inh: inactive; Gli-Sufu antag: inactive; Beta apoptosis: inactive

Results for COC(=O)c1cn(NC(=O)c2cc([N+](=O)[O-])ccc2F)c(=O)c2ccccc12 ?
697 NFkB inh: inactive; Jurkat NFkB inh: 97; Gli-Sufu antag: inactive; Beta apoptosis: inactive; Jurkat NFkB conf: 90

Results for CC(Oc1ccc(Cl)cc1Cl)c1nc(-c2ccc(NC(=O)c3ccncc3)cc2)no1 (configuration not stated) ?
697 NFkB inh: inactive; Jurkat NFkB inh: 51; Gli-Sufu antag: inactive; Jurkat NFkB conf: 57

How did COc1cccc(N2CCN(C(=O)c3[nH]c(C)c(C(C)=O)c3C)CC2)c1 do in these assays?
697 NFkB inh: inactive; Jurkat NFkB inh: 55; Gli-Sufu antag: inactive; Beta apoptosis: inactive; Jurkat NFkB conf: inactive

How did COc1ccc(C(c2nnnn2C(C)(C)C)N2CCN(C(=O)c3ccco3)CC2)cc1 (configuration not stated) do in these assays?
697 NFkB inh: inactive; Jurkat NFkB inh: inactive; Gli-Sufu antag: inactive; Beta apoptosis: inactive

How did O=C(Cc1ccc(-c2ccccc2)cc1)NCc1ccccc1 do in these assays?
697 NFkB inh: inactive; Jurkat NFkB inh: 62; Gli-Sufu antag: inactive; Jurkat NFkB conf: inactive

How did CCOC(=O)c1c(NC(=O)c2ccc(S(=O)(=O)N(C)CC3CCCO3)cc2)sc2c1CCN(C)C2 (configuration not stated) do in these assays?
697 NFkB inh: inactive; Jurkat NFkB inh: inactive; Gli-Sufu antag: inactive; Beta apoptosis: inactive

What do the screens show for `COc1ccc(NC(=S)N2CCC(Cc3ccccc3)CC2)cc1OC`?
697 NFkB inh: inactive; Jurkat NFkB inh: inactive; Gli-Sufu antag: inactive; Beta apoptosis: inactive

How did COc1ccc(C[C@H](N)C(=O)N[C@H]2[C@@H](O)[C@H](n3cnc4c(N(C)C)ncnc43)O[C@@H]2CO)cc1 do in these assays?
697 NFkB inh: inactive; Jurkat NFkB inh: 100.2; Gli-Sufu antag: 89.8; Jurkat NFkB conf: 88.0

How did CCOC(=O)c1[nH]c2ccccc2c1NC(=O)CCN1CCN(C(=O)OCC)CC1 do in these assays?
697 NFkB inh: inactive; Jurkat NFkB inh: inactive; Gli-Sufu antag: inactive; Beta apoptosis: inactive

What do the screens show for `COc1ccc(S(=O)(=O)NCc2ccccn2)cc1NC(=O)c1ccccc1C`?
697 NFkB inh: inactive; Jurkat NFkB inh: 55; Gli-Sufu antag: inactive; Jurkat NFkB conf: inactive

What do the screens show for `CCCC1=C(C(=O)OCC)C(/C=C/c2ccccc2)n2ncnc2N1` (configuration not stated)?
697 NFkB inh: inactive; Jurkat NFkB inh: 53; Gli-Sufu antag: inactive; Beta apoptosis: inactive; Jurkat NFkB conf: inactive

How did CSc1c(CC(=O)Nc2ccccc2C(F)(F)F)n(Cc2ccccc2)c2ccccc12 do in these assays?
697 NFkB inh: inactive; Jurkat NFkB inh: inactive; Gli-Sufu antag: inactive; Beta apoptosis: inactive

How did CCOc1ccccc1NC(=O)CN(c1ccc(OC)cc1)S(=O)(=O)c1c(C)noc1C do in these assays?
697 NFkB inh: inactive; Jurkat NFkB inh: 65.1; Gli-Sufu antag: inactive; Beta apoptosis: inactive; Jurkat NFkB conf: inactive

What do the screens show for `COc1ccc(CCN(C)C(=O)COc2ccc(C(=O)c3ccccc3)cc2)cc1OC`?
697 NFkB inh: inactive; Jurkat NFkB inh: inactive; Gli-Sufu antag: inactive; Beta apoptosis: inactive
